# Compound activity: PubChem, National Center for Advancing Translational Sciences (NCATS)
# ATXN2 expr inh: reduces ATXN2 reporter expression in HEK-293 cells; HEK-293 ATXN2-luciferase reporter, luminescence, 24 h; Potency, µM (series often up to 57 µM), for the others: top-dose activity change, negative = inhibition, usual class: inhibitors; 0.72% of 360,000 active; also: potency is read from the fitted curve at half-maximal effect; % is scaled to controls: 0 for no effect and ±100 for the full control effect; nearly all actives have a fitted effect of over 55% in size
#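 qHTS (up to 57 uM final) was run with 24 h compound exposure of reporter cells at 37 °C. Each well was multiplexed: SteadyGlo luminescence measured ATXN2-luciferase expression after a fluorogenic Gly-Phe-AFC viability readout (25 uM final).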
# S2 tox: cell viability loss in ATXN counter-screen; S2 cells (HEK-293 line with an ATXN2-luciferase reporter) viability, CellTiter-Fluor protease fluorescence, 24 h; Potency, µM (top dose mostly 56.7 µM), most hits filed as cytotoxic; 0.49% of 400,000 active; also: potency is read from the fitted curve at half-maximal effect; nearly all actives have a fitted effect of over 40% in size
# D3 antag: blocks the human D3 dopamine receptor; D3R cells, DiscoveRx beta-arrestin luminescence, antagonist mode; stronger effect = lower value; max response, negative = inhibition, %; 2.5% of 360,000 active; AID 652054; in the data active = max response below about -50%; inconclusive = no clear call, values can overlap the other calls; also: % is scaled to controls: 0 for no effect and ±100 for the full control effect
# Target sequence (P35462 whole entry, looked up): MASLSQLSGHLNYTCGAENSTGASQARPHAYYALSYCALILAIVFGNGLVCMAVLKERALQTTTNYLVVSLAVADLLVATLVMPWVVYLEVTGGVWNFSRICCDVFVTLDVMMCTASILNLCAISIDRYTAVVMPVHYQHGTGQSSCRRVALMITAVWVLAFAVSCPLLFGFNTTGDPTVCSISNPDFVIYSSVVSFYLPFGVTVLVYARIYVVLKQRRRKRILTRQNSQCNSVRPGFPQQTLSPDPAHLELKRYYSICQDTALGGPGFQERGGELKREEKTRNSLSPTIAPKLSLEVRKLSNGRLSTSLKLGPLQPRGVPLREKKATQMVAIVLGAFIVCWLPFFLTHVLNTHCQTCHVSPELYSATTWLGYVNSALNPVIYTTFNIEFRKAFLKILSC
#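 Cells plated overnight at 1500 cells/well, then exposed to library compounds with dopamine controls for 90 minutes at 37 degrees C. DiscoveRx reagent added for 30–60 minutes at room temperature; luminescence read, quantitative HTS format.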
# IL1B secr inh: inhibitors of inflammasome signaling (IL-1 beta secretion) | 4.7% of 360,000 active | activity change, % at 57.5 µM | THP-1 LPS/ATP IL-1B secretion, AlphaLISA, 16 h; stronger effect = lower value; in the data active = activity change below about -50%; inconclusive = mostly about -30% to -49%; also: % is scaled to controls: 0 for no effect and ±100 for the full control effect
#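 Secreted IL-1B measured by AlphaLISA bead assay after 16 h compound exposure of THP-1 cells; compounds (final up to 57.5 uM) added 1 h before LPS (250 ng/mL) and ATP (1.25 mM) stimulation; lower signal means less secretion.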
# a7 integrin act: integrin-mediated muscular dystrophy alleviation activation. alpha7betagal myoblasts, beta-gal FDG fluorescence, 48 h. Potency, µM (highest dose often 38.3 µM), for inactives: top-dose activation, actives largely listed as activators. 0.064% of 350,000 active. AID 624291;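 also: potency is read from the fitted curve at half-maximal effect; 100% = response of the positive control SU9516; nearly all actives have a fitted effect of over 60% in size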
#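 alpha7betagal+/- myoblasts (passage 13, 250/well) treated 48 h at 37C with compounds at 1:260 dilution of DMSO stock. Lysed, then beta-galactosidase activity read as FDG fluorescence (ex 480/em 540) after 30 min, with pre-read for autofluorescence.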
# D3 ag: agonists of human D3 dopamine receptor | P35462 | D3R DiscoveRx beta-arrestin cells, luminescence, 90 min | max activation, % | 0.58% of 410,000 active; in the data active = max activation above about 30%; also: 0% is about no effect
#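 Cells at 1500/well, incubated overnight, then treated with pinned compounds (dopamine as control) for 90 min at 37 degrees C. DiscoveRx reagent added for 30 - 60 minutes at room temperature; luminescence read.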
# The depositor's hits bear a star; i = inactive; ? = inconclusive; / = no result shown; ! = not confirmed by another sample. In the library only some 7% were active in any assay of this set; here they are far more common. Unless noted, calls follow the shape of the dose curve; as a rule, active = well fitted curve in the direction sought with a large enough effect; inconclusive = small, poorly fitted or top-dose-only effect, or another doubt; inactive = no such curve, though single readings can be large; an effect the other way counts as inactive or inconclusive.
SMILES,ATXN2 expr inh,S2 tox,D3 antag,IL1B secr inh,a7 integrin act,D3 ag
CC(C)NC(=O)COc1ccc(OCc2ccccc2)cc1,/,i,-13.8,23.2,-16.9%,-0.8
COc1ccc(CNC(=O)c2cc3ccccc3o2)cc1OC,-14.6%,i,6.4,17.6,-10.2%,3.7
O=C(Nc1cc(S(=O)(=O)N2CCCCC2)ccc1O)c1ccccc1NS(=O)(=O)c1ccc(F)cc1,?,i,-2.4,-55.6*!,6.2%,3.7
COC(=O)CCC(C)C1CCC2C3CCC4CC(O)CCC4(C)C3=CC(=O)C12C (stereo not given),-7.8%,i,-7.5,-53.5*,-3.5%,4.0
COc1ccc(-c2csc(N(CCCN(C)C)C(=O)c3ccc(C)cc3)n2)cc1,?,?,4.7,-78.7*,-36.3%,-13.7
CCCCn1c(=O)c2oc3ccccc3c2n(Cc2ccccc2C)c1=O,/,/,/,/,/,3.4
O=C(Cn1ncc(Cl)c(Cl)c1=O)N1CCN(Cc2ccccc2)CC1,?,/,-63.1*,-2.8,-53.1%,-7.2
COc1ccccc1C(CNC(=O)C(C)(C)Oc1ccc(Cl)cc1)N1CCCC1 (stereo not given),-12.3%,i,-11.8,?,-31.6%,-14.9
COc1cc(C(=O)Nc2scc(-c3ccc(Br)cc3)c2C(=O)O)cc(OC)c1OC,-19.4%,i,-2.5,1.6,26.4%,1.8
CCOC(=O)/C=C/C(=O)Nc1cccc([N+](=O)[O-])c1,?,?,-21.2,-64.5*,-49.3%,-5.0
Cc1nnnn1/C(=C\c1ccccc1)C(=O)OCC(=O)NC(C)(C)C,-6.8%,?,0.0,-4.7,-18.5%,-10.6
O=C1NCC(c2ccccc2)C1C(=O)N/N=C\c1ccc(-c2ccc(Cl)c(Cl)c2)o1 (stereo not given),?,?,45.7,-61.2*,-37.7%,5.4
COc1ccc(S(=O)(=O)N2CCCC2)cc1C(C)C,14.9%,i,-6.8,18.2,-19.1%,1.1
CC1Cc2[nH]c(=S)[nH]c(=O)c2C(C)O1 (stereo not given),14.6%,i,5.0,58.8,/,1.3
CCCCN(C(=O)c1ccccc1Br)C1CCS(=O)(=O)C1 (stereo not given),-7.0%,?,16.5,3.3,-1.0%,5.8
Oc1ccc(/C=N/N2CCN(c3ccccn3)CC2)cc1,/,i,1.9,-4.1,10.8%,-9.1
O=C(c1ccco1)N1CCN(C(c2ccc(Cl)cc2)c2nnnn2Cc2ccccc2)CC1 (stereo not given),-7.9%,i,-18.3,-51.0*,-1.7%,0.1
CN(CC(=O)Nc1c(Cl)cccc1Cl)C(=O)c1ccc(NS(=O)(=O)c2ccc3[nH]c(=O)[nH]c3c2)cc1,1.1%,i,-4.3,4.9,?,4.7
Cc1cc(C)c2c(n1)SCC(=O)N2CC(=O)Nc1ccccc1C,13.2%,i,/,/,/,9.5
O=C1C(Nc2ccccc2)=C/C(=N/S(=O)(=O)c2cccs2)c2ccccc21,7.94µM*,/,-85.4*,-98.7*,-47.2%,-38.4
O=C(c1ccc(-n2nc(C(F)(F)F)c3c2CCCC3)cc1)N1CCOCC1,/,i,5.1,4.2,6.7%,0.0
CN(C(=O)c1ccc(S(=O)(=O)c2cccc(Cl)c2)c([N+](=O)[O-])c1)C1CCCCC1,?,?,?,-106.5*,-24.9%,-22.8
Cc1ccc(-n2c(=O)[nH]c3cc(C(=O)NC4CCN(Cc5ccccc5)CC4)ccc3c2=O)cc1,-21.6%,i,-92.9*,26.0,-7.5%,-6.6
O=C(Nc1ccccc1N1CCOCC1)c1ccco1,6.7%,i,-1.7,-1.6,13.2%,-3.6
COc1cc(CSc2nnnn2-c2ccc(C)cc2)cc(OC)c1OC,-32.1%,i,18.6,-76.7*,-33.6%,13.3
SMILES,ATXN2 expr inh,S2 tox,D3 antag,IL1B secr inh,a7 integrin act,D3 ag
COc1ccc(-c2csc(NC(=O)C3CSC4(C)CCC(=O)N34)n2)cc1OC (stereo not given),-11.0%,i,-24.2,-12.9,-8.3%,-8.5
Cc1cc(C(F)(F)F)nn1CCCNC(=O)c1cnccn1,5.0%,i,-12.0,56.6,8.8%,-11.0
CCCCc1ccc(C(=O)Nc2ccc3nc(N(CC)CC)cc(C)c3c2)cc1,-16.8%,i,/,/,/,3.3
CC(=O)c1coc2ccc(OCCN3CCCCC3)cc12,-9.7%,i,-83.5*,?,-49.2%,-36.3
COc1cc(C(=O)NCCNC(=O)c2ccco2)cc(OC)c1OC,1.8%,i,12.9,57.2,8.3%,1.0
COc1ccc(-n2c(-c3ccco3)nc3c(cnn3-c3ccc(Cl)cc3)c2=O)cc1,-13.8%,i,/,/,/,4.0
Cc1cc(NC(=O)CCC(=O)N(CC(=O)NC2CCCC2)c2ccc(C)c(F)c2)no1,8.6%,i,1.0,20.2,?,-1.7
CCN(CCC(=O)Nc1cc([N+](=O)[O-])ccc1OC)Cc1ccccc1,-7.6%,i,-80.6*,7.3,13.1%,-24.7
COc1ccc(OCCC(=O)OCC(=O)Nc2cccc(S(=O)(=O)N3CCCCC3)c2)cc1,-16.2%,?,-12.7,-95.7*,-34.6%,1.0
O=C(NCCN1CCN(C(=O)c2cccs2)CC1)c1cccs1,-8.0%,i,-74.3*,7.3,6.6%,-34.5
CC(C)c1ccc(-c2csc3ncnc(N4CCN(C)CC4)c23)cc1,-5.7%,i,-71.5*,-91.6*,?,-34.0
Cc1oc2cc3oc(=O)c(CC(=O)N4CCCCC4)c(C)c3cc2c1C,/,/,/,/,/,8.9
Cc1cc(C)c2oc(-c3cccc(NC(=O)c4ccc(F)cc4)c3)nc2c1,-13.5%,i,0.0,-10.9,22.0%,-5.3
COc1cccc(CSc2nc3ccccc3c3nc(CCn4c(C)nc5ccccc54)nn23)c1,-1.9%,i,/,/,/,2.8
N/C(CCS(=O)(=O)c1ccc(Cl)cc1)=N\OC(=O)c1ccccc1C(F)(F)F,-18.2%,?,-6.2,-83.6*,-3.5%,3.8
CCN(c1ccccc1)S(=O)(=O)c1ccc(C(=O)Nc2nnc(CSC)o2)cc1,/,?,-1.3,69.0,-47.2%,-1.0
CCCCOc1cc(NCc2ccccc2)c2ncn(C(C)C)c2c1,-38.7%,?,15.2,27.0,-43.2%,0.8
COc1ccccc1C(OC(=O)c1cccs1)C(=O)NCC1CCCO1 (stereo not given),-7.9%,i,-25.1,5.5,-0.8%,-11.1
O=C(Nc1ccc(S(=O)(=O)N2CCOCC2)cc1)C1CC1,0.9%,i,15.3,6.4,-2.9%,5.9
Cc1ccc(S(=O)(=O)N2CCN(C(=O)c3cc(C4CC4)nn3-c3ccccc3)CC2)cc1,/,i,-3.1,19.4,-1.4%,-0.4
